# Screens from PubChem.
# FLuc counter – qHTS profiling assay for firefly luciferase inhibitor/activator using purifed enzyme and Km concentrations of substrates (counterscreen for miR-21 project) | Luciferin 4-monooxygenase (Photinus pyralis), P08659 | purified FLuc, Km substrates, luminescence inhibition | actives 6.9% (n = 360,000) | Potency, µM (highest dose often 57.5 µM), inactives show at the highest dose activity change, negative = inhibition, actives largely listed as inhibitors | AID 588342, 2011;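 also: plate controls were vehicle for no effect and reference inhibitor for full effect; nearly all actives have a fitted effect of over 55% in size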
# Target sequence (P08659 whole entry, looked up): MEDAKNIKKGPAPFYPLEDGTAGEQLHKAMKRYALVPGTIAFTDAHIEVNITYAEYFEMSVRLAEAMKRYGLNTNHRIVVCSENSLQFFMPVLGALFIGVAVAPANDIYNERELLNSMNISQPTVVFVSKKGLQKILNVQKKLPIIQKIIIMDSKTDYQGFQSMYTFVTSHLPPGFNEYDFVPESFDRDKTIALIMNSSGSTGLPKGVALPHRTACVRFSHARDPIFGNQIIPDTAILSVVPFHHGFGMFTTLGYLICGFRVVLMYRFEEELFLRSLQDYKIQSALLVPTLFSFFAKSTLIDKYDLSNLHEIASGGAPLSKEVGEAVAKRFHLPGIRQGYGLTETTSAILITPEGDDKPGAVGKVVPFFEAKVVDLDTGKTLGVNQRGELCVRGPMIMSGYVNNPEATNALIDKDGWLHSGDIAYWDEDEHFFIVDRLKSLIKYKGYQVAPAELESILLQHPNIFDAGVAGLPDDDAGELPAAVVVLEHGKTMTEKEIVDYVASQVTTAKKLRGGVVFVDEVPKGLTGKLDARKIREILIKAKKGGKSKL
#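 Purified P. pyralis luciferase (10nM final) with 10uM D-luciferin and 10uM ATP (Km levels) in 50mM Tris acetate pH 7.5, 10mM Mg acetate, 0.01% Tween-20, 0.05% BSA; qHTS 6-point titration, ~60 µM downward; luminescence read.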
# NPC1 prom act – qHTS Assay for NPC1 Promoter Activators | AID 485313, 2010 | Huh7 NPC1 promoter luciferase reporter, 24 h | Potency, µM (titrated, usually from 9.22 µM), for the others: at the highest dose activation, actives largely listed as activators | actives 2.4% (n = 320,000); also: % of control where 0% means no effect; nearly all actives have a fitted effect of over 60% in size
#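 Readout is luciferase luminescence, reflecting NPC1 promoter activation in stably transfected Huh7 cells after 24 h compound exposure at 37 °C in reduced-serum medium with 10% FBS.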
# ELG1 genotoxic – qHTS screen for small molecules that induce genotoxicity in human embryonic kidney (HEK293T) cells expressing luciferase-tagged ELG1 | actives 1.3% (n = 330,000) | AID 504466, 2011 | Potency, µM (titrated, usually from 46 µM), for the others: at the highest dose activity change, positive = activation, hits mostly activators | HEK293T ELG1-luciferase reporter, luminescence, 16 h; also: % of control where 0% means no effect; nearly all actives have a fitted effect of over 60% in size
#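 DMSO vehicle served as control against compound-treated ELG1-luciferase HEK293T cells; exposure lasted 16 hr at 37 °C and 5% CO2, followed by ONE-Glo luminescence detection after 30 min.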
# SMN2 splice enh – qHTS Assay for Enhancers of SMN2 Splice Variant Expression | AID 1458, 2008 | HEK293 SMN2-luciferase splicing reporter, luminescence, 30-36 h | Potency, µM (top dose mostly 46.1 µM), without a hit: at the top dose activity change, positive = activation, hits mostly activators | actives 2.8% (n = 210,000); also: % of control where 0% means no effect; nearly all actives have a fitted effect of over 55% in size
#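 qHTS luciferase splicing reporter: luminescence rises when SMN2 exon 7 is included in transfected HEK293 cells. Compound exposure lasted 30-36 h at 37C, with 4.5 mM final sodium butyrate as control, followed by a ONE-Glo read.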
# Rab9 promoter act – qHTS Assay for Rab9 Promoter Activators; Huh7 Rab9 promoter-luciferase reporter, luminescence, 24 h; Potency, µM (series often up to 9.22 µM), without a hit: at the top dose activation, negative = inhibition, most hits filed as activators; actives 2.8% (n = 320,000); AID 485297, 2010; also: % of control where 0% means no effect; nearly all actives have a fitted effect of over 60% in size
#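 Using Huh7 cells stably transfected with Rab9 promoter–luciferase, compounds were incubated 24 h at 37 °C, 5% CO2; luciferase luminescence was read 10 min after reagent addition.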
# ELG1 repair inh – qHTS screen for small molecules that inhibit ELG1-dependent DNA repair in human embryonic kidney (HEK293T) cells expressing luciferase-tagged ELG1 | HEK293T ELG1-luciferase reporter, luminescence, 16 h; DNA damage induced by 5-fluorouridine | Potency, µM (highest dose often 46.1 µM), inactives show top-dose activity change, negative = inhibition, hits mostly inhibitors | actives 2.3% (n = 330,000); also: % is scaled to controls: 0 for no effect and ±100 for the full control effect; nearly all actives have a fitted effect of over 55% in size
#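 Quantitative HTS, concentration-response format. 2,000 cells/well co-treated with 5-fluorouridine and compound, 16 hr in 5% CO2 at 37 °C; ONE-Glo luminescence read after 30 min.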
# Starred values were filed as active, the others as inactive; ? = inconclusive; · = no result shown; [ ] = remark or other dose. A selection: hits, their analogues and other compounds. The true share with any hit is near 9.3%. Calls follow the shape of the dose curve; as a rule, active = well fitted curve in the direction sought with a large enough effect; inconclusive = small, poorly fitted or top-dose-only effect, or another doubt; inactive = no such curve, though single readings can be large; an effect the other way counts as inactive or inconclusive. Potency is read from the fitted curve at half-maximal effect.
SMILES,FLuc counter,NPC1 prom act,ELG1 genotoxic,SMN2 splice enh,Rab9 promoter act,ELG1 repair inh
CN1C(=O)/C(=C\c2ccco2)N=C1c1ccc(Cl)cc1Cl,17µM*,-2%,4%,·,-2%,4%
CC(C)CNC(=O)NC(=O)COC(=O)c1ccccc1Sc1ccc(C(F)(F)F)cc1[N+](=O)[O-],-1%,-1%,2%,·,2%,5%
CC(C)(C)c1ccc(S(=O)(=O)NCC(=O)Nc2ccc(-c3nc4ccccc4s3)cc2)cc1,?,-2%,?,11µM*,27%,?
O=c1c2cc([N+](=O)[O-])cc([N+](=O)[O-])c2[nH]n1-c1ccccc1,11µM*,-5%,-6%,·,1%,-3%
Cc1ccc(C(=O)NCCSc2ccc(Cl)cc2)cc1S(=O)(=O)Nc1ccccc1,1%,-9%,2%,-29%,-5%,21µM*
COc1ccc(NC(=O)c2ccc(=O)oc2)cc1,?,17%,0%,-2%,7%,-8%
COc1ccc(OC)c(S(=O)(=O)NCc2cccn2Cc2cccc(C)c2)c1,-1%,·,·,·,·,·
CC(C)S(=O)(=O)C1=NSC2=NC(=O)/C(=C\c3ccc(-c4cccc(C(=O)O)c4)o3)C(=N)N21,13µM*,-3%,-9%,1%,-3%,19%
O=C(O)COCc1nc2ccccc2s1,3%,0%,-2%,·,-3%,-6%
CC1Cc2cc(S(=O)(=O)N3CCC(C(=O)N(C)Cc4ccccc4)CC3)ccc2N1C(=O)C1CC1 (centres undefined),0%,-2%,-1%[9.26 µM],·,3%,21µM*
COc1ccc(NC(=O)c2cccnc2)cc1,-2%,1%,10%,·,12%,?
O=[N+]([O-])c1ccccc1NCCNS(=O)(=O)c1ccc(Cl)cc1,0%,1%,0%,-6%[1.84 µM],-2%,22%
CCn1c(SCC(=O)NCCOc2ccccc2)nc2ccccc2c1=O,6%,0%,-1%,-12%,-1%,-22%
C(=N\Nc1nc2ccccc2[nH]1)/C1CCCCC1,3.4µM*,1%,?,2%,15%,5%
CCOC(=O)c1ccc(N2N=C(C)/C(=C/C=C/c3ccco3)C2=O)cc1,?,-6%,18%,7%,-2%,14%
CCOc1ccc(NC(=O)c2cccc3c2C(=O)N(Cc2cccnc2)C3)cc1,8.5µM*,1%,?,18%,5%,9%
O=C(N/N=C/c1cccc2ccccc12)c1cccs1,2.1µM*,5.6µM*,?,·,3.5µM*,?
COc1ccc(NC(=O)CN2C(=O)NC3(CCCC3)C2=O)cc1,-1%,?,6%,·,5%,25%
Cn1nccc1C(=O)Nc1ccc(S(=O)(=O)N2CCCC2)cc1,4%,0%,3%,·,17%,-20%
Cc1cccc(/C=C/C(=O)c2ccc(NC3=NCCCS3)cc2)c1,13µM*,8%,?,-20%,18%,14%
O=C(Nc1nccs1)c1cccc(NC(=O)C2CC2)c1,-6%,-1%,-7%,-10%,-3%,0%
Cn1ccc(NC(=O)Nc2ccc(Cl)cc2Cl)n1,15µM*,?,?,14µM*,?,?
O=C(CCCCCN1C(=O)c2cccc3cccc(c23)C1=O)NC1CCS(=O)(=O)C1 (centres undefined),15µM*,-5%,5%,·,-2%,10%
COCCn1c(-c2ccccc2)nc2oc3ccccc3c(=O)c2c1=O,3%,-4%,-1%,-2%,4%,14%
O=C(Nc1ccsc1C(=O)O)c1cccc(Oc2ccccc2)c1,0.76µM*,1.8µM*,?,·,0.89µM*,?
Cc1ccc(-c2csc3ncnc(Oc4ccc5c(C)cc(=O)oc5c4)c23)cc1,1%,-2%,0%,-10%,-6%,18µM*
O=C(O)COc1ccc(/C=C/C(=O)c2ccc(C3CCCCC3)cc2)cc1,0.38µM*,?,3%,·,?,?
